From PubChem BioAssay AID1578 (Sanford-Burnham Center for Chemical Genomics, 2009) come the findings set out here.

Molecules are shown by their SMILES. About 3,000 (1%) of roughly 290,000 compounds were called active. Rule as the data show it: active = inhibition mostly above about 36% (no sharp cut-off); inactive = mostly below about 34%. Many of the other results were omitted from the sample, so actives are more common in it than they were.

The assay can be described thus: NOD1 signaling inhibitors, primary screen, cell-based, luminescence, uHTS (AID 1578).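 Also: HEK-293T reporter cells stimulated with the NOD1 agonist gamma-tri-DAP.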 Particulars: NOD1-driven NF-kB luciferase reporter cells, at 4 µM, hits give high values. Background: In a reporter assay the amount or activity of a reporter protein is the signal.
Usually inhibition stands for the drop in the measured response relative to a control, in per cent. With `FC(F)(F)c1ccccc1NC(=S)NN1CCOCC1`, the inhibition was -11.5% (inactive). Regarding `CCN(CC)c1ccc(/C=c2\sc3nc4ccccc4n3c2=O)c(O)c1`, the inhibition was 33.8% (inactive).

As to `c1ccc(COc2cccc(CNCc3cccs3)c2)cc1`, the inhibition was -31.8% (inactive). As for `CNCCCOc1ccc(C)cc1Br`, the inhibition was 13.5% (inactive). Under `COc1cccc(N2CCN(c3nc(C)c(C)c(=O)[nH]3)CC2)c1` stands -29.1% (inactive).

As to `O=C(NCC1CCCO1)c1ccc(Oc2ccc([N+](=O)[O-])cc2)cc1` (centres undefined), the inhibition was 42.4% (active). With `Cc1cccc(NC(=O)CCCN2C(=O)C(c3ccccc3)Oc3cccnc32)c1C` (centres undefined), the inhibition was 42.2% (active). With `Cc1ccc(S(=O)(=O)Nc2ccccc2C(N)=O)cc1`, the inhibition was -11.8% (inactive). Regarding `Cc1ccc(C(=O)NCCCN2CCOCC2)c(C)c1`, the inhibition was -33.2% (inactive). `NC(=O)C1CCN(c2ccc(S(=O)(=O)N3CCCCC3)cn2)CC1`: the inhibition was -25.2% (inactive). The figure for `O=C(/C=C/c1ccccc1)Nc1cc(NC(=O)/C=C/c2ccccc2)cc(C(=O)O)c1` is -29.4% (inactive); for `O=C(COC(=O)c1ccc(Cl)c([N+](=O)[O-])c1)NC1CCCC1` it is 3.2% (inactive).

With `COc1ccc(Cl)cc1NC(=O)CN1C(=O)CSC1=O`, the inhibition is -3.2% (inactive). As to `COc1ccc(NS(=O)(=O)c2ccc3oc4ccccc4c3c2)cn1`, the inhibition was 56.6% (inactive). With `Cc1cccc(NC(=S)Nc2ccccn2)c1`, the inhibition was -0.2% (inactive). `O=C(Cc1ccc([N+](=O)[O-])cc1)N1CCN=C1SCc1ccccc1`: the inhibition was -5% (inactive).

Consider `CCCSc1nsc(NC(=O)Nc2ccc(F)cc2F)n1`, for which the inhibition is 43% (inactive). In the case of `CC(=O)Nc1cccc(NC(=O)CSc2nc3ccccc3o2)c1`, the inhibition was 43.3% (inactive). Under `OCCCCCNc1ncnc2ccccc12` stands 45.8% (active); under `COC(=O)N/N=C/c1cc(C)n(-c2ccc(F)cc2)c1C`, -30% (inactive). The figure for `O=C(CN1CC[n+]2c(-c3ccccc3)csc21)c1ccc(Br)cc1` is -9.1% (inactive). The figure for `Cc1ccccc1C(=O)Nc1ccccc1` is -15.4% (inactive); for `O=C(Nc1ccccn1)c1ccc(Br)c(S(=O)(=O)N2CCCC2)c1` it is -39% (inactive).

As to `O=C(C[n+]1cc(Br)cc(Br)c1)c1ccc(Cl)cc1`, the inhibition is -7.2% (inactive). As for `O=C1c2ccccc2C(=O)C12OC2c1ccc(Cl)cc1Cl` (centres undefined), the inhibition was 36.6% (inactive). For `Cc1ccc(C)c2c1sc(=NC(=O)CN1C(=O)CCC1=O)n2C`, the inhibition is 1.3% (inactive). Consider `CCOc1ccc(N(CC)C(=O)Cc2c(C(=O)O)n(C)c3ccccc23)cc1`, for which the inhibition is -11.1% (inactive). As to `CC(=O)Nc1cccc(NC(=S)Nc2ccc(F)c(Cl)c2)c1`, the inhibition is 3% (inactive).

Regarding `O=[N+]([O-])c1cc(S(=O)(=O)NCCN2CCOCC2)ccc1Sc1nnnn1-c1ccccc1`, the inhibition was 46.1% (inactive). The figure for `O=C(CCN1C(=O)C2CC=CCC2C1=O)NC1CCCCC1` (centres undefined) is 44.9% (active). Take `CC(C)C(=O)Nc1ccc(C(=O)NCc2cccnc2)cc1`: the inhibition is -35.1% (inactive).

Take `COc1ccc(Cc2nnc(SCC(=O)NC3CCCC3)o2)cc1`: the inhibition was 71.8% (active). For the molecule `COCc1cc(C)nc(N2CCCCC2)c1C#N`, the inhibition is -7.1% (inactive). With `COc1cc(/C=N/NC(=O)C2C3CCCCC32C)cc(Br)c1O` (centres undefined), the inhibition is 6.5% (inactive).

As to `COc1cc(C(=O)Nc2scc(-c3ccccc3)c2C(=O)O)cc(OC)c1OC`, the inhibition is -21.1% (inactive).

Consider `Cc1nc(N2CCN(c3ccccn3)CC2)c2c(C)c(C(=O)Nc3ccc(F)cc3F)sc2n1`, for which the inhibition was 12.3% (inactive).

For the molecule `Cc1ccc2c(c1)Oc1ccc(NC(=O)CCl)cc1C(=O)N2`, the inhibition is 103% (active).

For `CCOc1ccc(CN(C)C(=O)c2ccc3ccccc3n2)cc1`, the inhibition was -22.9% (inactive). On to `CC(=O)Nc1ccc(NC(=O)CSc2nc(N)c(NC(=O)c3ccco3)c(=O)[nH]2)cc1`, for which the inhibition is -35.9% (inactive).

For the molecule `CC(=O)Nc1ccc(NC2=Nc3ccccc3N3C2=Nc2c(c(C)nn2-c2ccccc2)C3c2ccccc2)cc1` (centres undefined), the inhibition was 99% (active).

Take `Nc1c(C(=O)c2ccccc2)sc(Nc2ccccc2)c1S(=O)(=O)c1ccccc1`: the inhibition was 52.2% (active). Regarding `CCN=C1NN=C(c2cc(C)n(Cc3ccco3)c2C)CS1`, the inhibition was 81.7% (active). On to `COc1ccc2cc3c(N)nn(C(=O)Cc4ccc(Cl)cc4)c3nc2c1`, for which the inhibition was 14.9% (inactive).

On to `COc1cc(/C=C2\SC(=S)NC2=O)ccc1OS(=O)(=O)c1ccccc1`, for which the inhibition is 4.1% (inactive). Under `N#Cc1cc([N+](=O)[O-])ccc1NC(=O)COC(=O)CC1CCCC1` stands -12.2% (inactive); under `Cc1cc(C)c(C#N)c(SCc2nnc(-c3ccccc3[N+](=O)[O-])o2)n1`, -26% (inactive).

Take `O=C(CSc1nc2ccccc2c(=O)n1-c1ccccc1)N1CCCc2ccccc21`: the inhibition is -19.1% (inactive).

Turning to `C/C(=N\NC(=O)c1ccc(-c2ccccc2)cc1)c1ccco1`, the inhibition was -46.6% (inactive). On to `Cn1cc(C(=O)NCc2cccs2)c(=O)c2cc(S(=O)(=O)N3CCCC3)ccc21`, for which the inhibition was 53% (inactive). Consider `O=C(/C=C/c1ccccc1Br)c1ccc2c(c1)OCO2`, for which the inhibition was -20% (inactive).

As to `O=C(Nc1ccccc1)c1ccc(CN2CCc3ccccc3C2)cc1`, the inhibition is 37.2% (inactive). Regarding `O=C(CN1C(=O)S/C(=C\c2cccs2)C1=O)Nc1ccc(O)cc1C(=O)O`, the inhibition was 38.9% (inactive). Under `O=S1(=O)CCOCCCN1Cc1cccc(F)c1` stands -39.7% (inactive). As to `O=C(Oc1ccccc1C(=O)Nc1ccccc1)c1ccc(Br)c([N+](=O)[O-])c1`, the inhibition is -30.7% (inactive). In the case of `COC1=C(OC)C(=O)C(CCCCCCCCCCO)=C(C)C1=O`, the inhibition is 87.7% (active). With `COc1ccc(CCn2ccc(O)c(Cc3ccc(Cl)cc3)c2=O)cc1OC`, the inhibition is 3.1% (inactive). With `CCOC(=O)/C(=C\c1ccc(Cl)cc1)c1nc2sc(C)c(C)c2c(=O)[nH]1`, the inhibition was 58.5% (inactive).

With `COc1cc(-c2c(-c3cccc(C)c3)oc3ccccc23)cc(OC)c1OC`, the inhibition was 4.2% (inactive). Under `Cc1ccc(NC2CCCN(C(=O)c3cccc(-c4ncc[nH]4)c3)C2)cc1C` (centres undefined) stands -0.1% (inactive); under `COCCCNC(=O)Cn1c(=O)n(Cc2ccc(F)cc2)c(=O)c2sccc21`, -8.2% (inactive); under `COc1cc2c(cc1OC)CN(C(=O)CSc1nc(N)c(C#N)cc1C#N)CC2`, 6.8% (inactive).

As for `Cc1noc(C)c1S(=O)(=O)N1CCCC(C(=O)NCCc2ccccc2)C1` (centres undefined), the inhibition is -28.4% (inactive). With `CN1CCN(S(=O)(=O)c2cccc(C(=O)Nc3sc4c(c3-c3nc5ccccc5[nH]3)CCCC4)c2)CC1`, the inhibition was -16% (inactive). For `CCC(=O)Nc1cc2nn(-c3ccccc3)nc2cc1Cl`, the inhibition was -22.2% (inactive).

On to `O=C(O)c1cccc(Nc2c3ccccc3nc3ccccc23)c1`, for which the inhibition is -9% (inactive). `COC(=O)CC1=NN(c2nc3ccccc3s2)C(=O)/C1=C/N(C)C`: the inhibition was -19.7% (inactive). On to `COCCNC(=O)Cn1c(=O)n(C)c2ccccc21`, for which the inhibition is -14% (inactive).

As to `NC(=O)c1ccc(-c2ncc(-c3ccccc3)o2)cc1`, the inhibition is 14.6% (inactive). Regarding `CCOCCCNc1ncnc2c1[nH]c1ccccc12`, the inhibition is 19.9% (inactive).

Consider `CCOC(=O)CSc1ccc(-c2nc3cc(C)c(C)cc3[nH]2)cn1`, for which the inhibition was -40.2% (inactive). Regarding `CCN(CC)CCOC(=O)c1ccc(NC(=O)c2ccc(Cl)c(S(=O)(=O)N3CCCCCC3)c2)cc1`, the inhibition is 13.1% (inactive). As for `CC1=CC(C)(C)N(C(=O)CN2C(=O)c3ccccc3C2=O)c2ccc(C)cc21`, the inhibition is 33.2% (active).

In the case of `Cc1[nH]nc(SCC(=O)NCc2ccc(Cl)cc2)c1[N+](=O)[O-]`, the inhibition is -33.8% (inactive).

In the case of `CCOc1ccc2nc(SCC(=O)Nc3ccc4c(c3)OCO4)sc2c1`, the inhibition was 67.3% (active). Regarding `COc1ccc2c(=O)c(Oc3ccc(C(=O)O)cc3)c(C(F)(F)F)oc2c1`, the inhibition is 47.7% (active).

Consider `Cc1cc(C)c(C(=O)NC2CCCc3c2cnn3-c2cccc(C)c2C)o1` (centres undefined), for which the inhibition was -10.7% (inactive). As for `COc1ccc(/C=N\NC(=O)c2ccccc2F)cc1COc1ccc(F)cc1F`, the inhibition is 31.2% (inactive). Turning to `Cc1c(Cl)c([N+](=O)[O-])nn1CCCC(=O)Nc1cccc(O)c1`, the inhibition is -0.3% (inactive). As to `CC1=CC(=O)C(C(C)C)=C/C1=N/OS(=O)(=O)c1ccccc1`, the inhibition is -5.3% (inactive). The figure for `CN(c1ccccc1)c1ccc(/C=C/[N+](=O)[O-])cc1` is 105% (active). Regarding `Cc1ccc2nc(-c3ccccn3)cc(C(=O)NCCc3ccc(F)cc3)c2c1`, the inhibition is -8.3% (inactive). The figure for `O=C(c1ccc2c3c(cccc13)CC2)C1CCCN(C(=O)c2ccc[n+]([O-])c2)C1` (centres undefined) is 10.8% (inactive); for `O=C(NCC(=O)N1CC(O)CC1C(=O)N1CC(O)CC1C(=O)OCc1ccccc1)OCc1ccccc1` (centres undefined) it is -13.7% (inactive). Regarding `O=C(NCc1ccc2c(c1)OCO2)c1cc2ccccc2oc1=O`, the inhibition was 11.3% (inactive). `COc1ccc(/C=C/c2c([N+](=O)[O-])c(=O)n(C)c(=O)n2C)cc1`: the inhibition is -2.9% (inactive).

As to `COc1ccc2oc(C(=O)NC(C)(C)C)c(C)c2c1`, the inhibition is -42.6% (inactive). The figure for `O=C(Nc1ccc(NC(=O)c2cccs2)cc1)c1cccs1` is -30.2% (inactive). The figure for `CC1CC(NC(=O)c2ncn[nH]2)CC(C)(C)C1` (centres undefined) is 84.5% (active); for `COCCNC(=S)N(CCc1c(C)[nH]c2ccccc12)Cc1ccco1` it is -30.2% (inactive); for `Cc1cc(C)c(S(=O)(=O)N2CCOCC2)c(C)c1N(C)S(=O)(=O)c1ccccc1` it is -19.6% (inactive). `CCN(CC)C(=S)SC1CCCCN(C(=O)c2ccc(F)cc2)C1=O` (centres undefined): the inhibition is -8% (inactive).

With `Cc1c(C)[n+](=O)c2c(n1[O-])C(Br)CCC2Br` (centres undefined), the inhibition is -7.3% (inactive).

Turning to `O=S(=O)(Nc1ccc(N2CCOCC2)cc1)c1cccs1`, the inhibition was -20.1% (inactive).

With `CC1=CC(=O)C(C(C)C)=C/C1=C(\c1cc(C(C)C)c(OP(=O)(O)O)cc1C)c1ccccc1C(=O)O`, the inhibition was 69.3% (active).

Take `CN(C)CCNC(=O)/C(=C/c1ccc(-c2cccc(Cl)c2)o1)NC(=O)c1ccccc1`: the inhibition is 112% (active). Regarding `c1ccc(CCNc2ncnc3nc[nH]c23)cc1`, the inhibition was 16.7% (inactive). As to `NC(=O)CSc1nc(-c2ccccc2)nc2ccccc12`, the inhibition is -12.4% (inactive).

As for `COc1cccc(NC(=O)C2CCN(S(C)(=O)=O)CC2)c1`, the inhibition was -30.4% (inactive). As for `CC(C)[C@@H](N)C(=O)N/N=C/c1ccc2ncccc2c1`, the inhibition is -2% (inactive).
